HT1080-NT tox – qHTS for induction of synthetic lethality in tumor cells producing 2HG: qHTS for the HT-1080-NT fibrosarcoma cell line. 360,000 tested, 1.6% active. Potency, µM (titrated, usually from 46.1 µM), for the others: at the top dose activity, negative = less viability, most hits filed as cytotoxic. HT-1080-NT fibrosarcoma viability, CellTiter-Glo ATP luminescence, 48 h;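 further: NT is the 2HG producing partner of a matched IDH1 knockdown line; potency means the concentration at half of the fitted maximal effect; 0% = DMSO-treated cells and -100% = media-only wells without cells; nearly all actives have a fitted effect of over 55% in size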
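Luminescent CellTiter-Glo readout after 48 hours of compound exposure at 37 degrees C defined viability of HT-1080-NT cells. Activity was normalized to DMSO wells and cell-free media wells; concentration-response curves were fitted and assigned curve classes.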
ELG1 DNA repair – qHTS screen for small molecules that inhibit ELG1-dependent DNA repair in human embryonic kidney (HEK293T) cells expressing luciferase-tagged ELG1. HEK293T ELG1-luciferase reporter, luminescence, 16 h; DNA damage induced by 5-fluorouridine. Potency, µM (titrated, usually from 46.1 µM), inactives show top-dose activity change, negative = inhibition, usual class: inhibitors. 330,000 tested, 2.3% active. AID 504467, 2011; further: potency means the concentration at half of the fitted maximal effect; nearly all actives have a fitted effect of over 55% in size
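Step one: seed 2,000 cells per well. Step two: pin-transfer compound or DMSO alongside 5-fluorouridine. Step three: incubate 16 hr, 37 °C, 5% CO2. Step four: add ONE-Glo, wait 30 min, read luminescence.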
TDP1 cell noCPT – qHTS for Inhibitors of human tyrosyl-DNA phosphodiesterase 1 (TDP1): qHTS in cells in absence of CPT; DT40 Tdp1-/- hTDP1 cells, no CPT, ATP luminescence, 48 h; Potency, µM (highest dose often 46.2 µM), for inactives: top-dose activity change, negative = growth inhibition, hits mostly inhibitors; 420,000 tested, 15% active; further: potency means the concentration at half of the fitted maximal effect; nearly all actives have a fitted effect of over 55% in size
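Cells were dispensed at 400 per well, compounds added by pin tool, plates incubated ≥48 hr at 37 °C, then CellTiter-Glo added for 30 min at room temperature before luminescence reading. Line: DT40 Tdp1-/- complemented with hTDP1; camptothecin omitted.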
HT1080 IDH1KD tx – qHTS for induction of synthetic lethality in tumor cells producing 2HG: qHTS for the HT-1080-IDH1KD cell line; AID 686971, 2013; HT-1080 IDH1 knockdown viability, ATP luminescence, 48 h; 360,000 tested, 2% active; Potency, µM (series often up to 46.1 µM), without a hit: at the top dose activity, negative = toxicity, usual class: cytotoxic;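 further: potency means the concentration at half of the fitted maximal effect; 0% = DMSO wells and -100% = cell-free medium wells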
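HT-1080-IDH1KD cells (IDH1 knocked down), 750/well in RPMI with 5% FBS, treated with compound 48 h at 37 degrees C. Viability by CellTiter-Glo luminescence, normalised to DMSO and no-cell wells; concentration-response curves classed.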
TDP1 cell CPT – qHTS for Inhibitors of human tyrosyl-DNA phosphodiesterase 1 (TDP1): qHTS in cells in presence of CPT; chicken DT40 Tdp1-/-;hTDP1 cells + 20 nM CPT, ATP luminescence, 48 h; Potency, µM (highest dose often 46.2 µM), for inactives: top-dose activity change, negative = growth inhibition, hits mostly inhibitors; 420,000 tested, 12% active; AID 686979, 2013; further: potency means the concentration at half of the fitted maximal effect; nearly all actives have a fitted effect of over 55% in size
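Chicken DT40 Tdp1-/- cells complemented with human TDP1, 400 cells/well, exposed to compounds plus 20 nM camptothecin for at least 48 h at 37 C; viability read as ATP content by CellTiter-Glo luminescence.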
IL1B secr inh – qHTS for Inhibitors of Inflammasome Signaling: IL-1-beta AlphaLISA Primary Screen. THP-1 LPS/ATP IL-1B secretion, AlphaLISA, 16 h; active compounds read low. activity change, % at 57.5 µM. 360,000 tested, 4.7% active; in the data active means activity change below about -50%; inconclusive means mostly about -30% to -49%
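Secreted IL-1B measured by AlphaLISA bead assay after 16 h compound exposure of THP-1 cells; compounds (final up to 57.5 uM) added 1 h before LPS (250 ng/mL) and ATP (1.25 mM) stimulation; lower signal means less secretion.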
* marks the source's active call; other numbers are inactive results; ? = inconclusive; . = no result given. Only some compounds are listed: those with a hit (about 19% of all), similar ones and a draw of the others. Unless noted, the call rests on the fitted dose curve; in most records, active means well fitted curve in the direction sought with a large enough effect; inconclusive means small, poorly fitted or top-dose-only effect, or another doubt; inactive means no such curve, though single readings can be large; an effect the other way counts as inactive or inconclusive. Unless noted, on the % scale 0 is the no-effect control and ±100 the full control effect.

SMILES | HT1080-NT tox | ELG1 DNA repair | TDP1 cell noCPT | HT1080 IDH1KD tx | TDP1 cell CPT | IL1B secr inh
COc1ccccc1N(C)S(=O)(=O)c1ccc(C(=O)N2CCC2)cc1 | -13% | 17% | ? | 4% | ? | 9
CCOc1ccc(S(=O)(=O)N2CCC(C(=O)NCc3ccncc3)CC2)cc1C | -2% | ? | -10% | -10% | -10% | -3
C=CCn1cc(C(=O)N2CCN(C)CC2)c(=O)c2cc(S(=O)(=O)N(CC)CC)ccc21 | 12% | -5% | 3% | 0% | 1% | 17
COc1cc(OC)cc(C(C(=O)NCc2ccccc2)N(Cc2ccco2)C(=O)c2ccno2)c1 (stereo unspecified) | -2% | ? | 23µM* | -5% | ? | -2
COc1ccc2c(c1)[C@@H]1[C@H](CO2)[C@H](c2ccccc2)[C@]2(C)C(=O)Nc3ccc(C)cc3C(=O)N12 | -27% | ? | ? | -15% | 18µM* | -2
Cc1cccc(C(=O)N2CCc3cc(CNS(=O)(=O)c4cccs4)ccc32)c1 | . | . | 21µM* | . | 23µM* | .
Cc1ccc2nc(-c3ccc(F)cc3)c(NC(C)(C)CC(C)(C)C)n2c1 | . | . | 8.2µM* | . | 16µM* | .
CCCNC(=O)c1ccccc1NC(=O)Cc1ccc(OC)c(S(=O)(=O)N2CCOCC2)c1 | 9% | ? | -27% | -5% | 1% | -6
Cc1ccc(-c2[nH]ncc2/C=N/n2c(COc3ccccc3C)nc3ccccc3c2=O)cc1 | ? | 2.6µM* | 16µM* | ? | 21µM* | -99*
O=C(Nc1ccc(NC(=O)c2cccs2)cc1)c1cccs1 | -20% | ? | -13% | -17% | -14% | -23
COc1ccc(NC(=O)c2ccc(NC(=O)c3ccco3)cc2)c(OC)c1 | 7% | -24% | ? | 4% | ? | -50*
CC(=O)N1CCc2cc(S(=O)(=O)CCC(=O)NCCc3ccccc3)ccc21 | 5% | 6% | -1% | 3% | -3% | 0
Nc1cccc2c1C(=O)N(C(=O)/C=C/c1ccc(F)cc1)C2=O | ? | ? | 23µM* | 18µM* | 16µM* | -78*
FC(F)(F)c1cccc(N2CCN(C(=S)NCC3CCCO3)CC2)c1 (stereo unspecified) | -9% | 21µM* | 23µM* | ? | ? | 28
CCCCOC(=O)c1ccc(NC(=O)c2c(N)n(C)c(=O)[nH]c2=O)cc1 | -2% | . | ? | -2% | ? | 61
CCCN1Cc2cccc(C(=O)Nc3cc(C)cc(C)c3)c2C1=O | . | . | ? | . | -14% | .
COc1ccccc1CNC(=O)[C@H](NC(=O)C1CCN(C(=O)[C@@H](N)CCSC)CC1)C(C)C | -7% | ? | -8% | -2% | -3% | 1
CC1CCCCN1CCCNc1ccc(C(CC(N)=O)NC(=O)Cc2cccc3ccccc23)cc1[N+](=O)[O-] (stereo unspecified) | 1% | -2% | -1% | -4% | 9% | -2
CC(=O)C(=Nc1cccc(Cl)c1)NNc1ccccc1C | -18% | . | 15µM* | -19% | ? | 23
C[C@H](CO)N1C[C@H](C)[C@@H](CN(C)S(=O)(=O)c2ccc(F)cc2)Oc2ccc(NC(=O)Nc3ccccc3)cc2C1=O | 0% | 23µM* | 15µM* | -10% | ? | 0
Cc1ccccc1CCNC(=O)c1cc2cc(S(=O)(=O)N3CCCCC3)ccc2n1C | . | . | 18µM* | . | 10µM* | .
